Results reported in PubChem BioAssay (EPA / NIEHS).
Results filed as inconclusive are left out. Calls of active or inactive are those of the source. How the source made its calls, unless noted: active means hit-call score of the fitted dose curve at least 0.9, where 1 is the maximum; inactive means score below 0.9.

Assay: CCTE_Harrill_HTTr_Viability_MCF7: CCTE's 6-hour Cell Viability Assessment for the High-Throughput Transcriptomics (HTTr) Platform, in MCF-7 cells cultured in DMEM + 10% fetal bovine serum, Harrill Lab (AID 2284010)
How it was run: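 Eight-point concentration series, six-hour exposure. Propidium iodide exclusion imaged to assess membrane integrity as a cytotoxicity readout; bidirectional fitting was done with DMSO as negative control and activity baseline.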

Q: For `O=C(O)C(=O)O`, which outcome is on record?
A: The outcome was “inactive”.

Q: For `CCCCC=O`, which outcome is on record?
A: Its outcome is “inactive”.

Q: Which outcome does the source give for `CC(O)COc1ccccc1` (centres undefined) here?
A: The outcome was “inactive”.

Q: Which outcome does the source give for `CC(=O)Nc1ccc(O)cc1` here?
A: The outcome was “inactive”.

Q: Which outcome does the source give for `CN(Cc1cnc2nc(N)nc(N)c2n1)c1ccc(C(=O)N[C@@H](CCC(=O)O)C(=O)O)cc1` here?
A: Its outcome is “inactive”.

Q: With `C=C(c1ccc(C(=O)O)cc1)c1cc2c(cc1C)C(C)(C)CCC2(C)C` as the molecule, how does the outcome read?
A: The outcome was “inactive”.

Q: With `c1cc2cccc3c4cccc5cccc(c(c1)c23)c54` as the molecule, how does the outcome read?
A: Its outcome is “inactive”.

Q: With `CCCCCCCCCC=CCC1CC(=O)OC1=O` (centres undefined) as the molecule, how does the outcome read?
A: Its outcome is “inactive”.

Q: Which outcome does the source give for `COc1cc(OC)nc(NC(=O)NS(=O)(=O)Nc2ccccc2C(=O)N(C)C)n1` here?
A: Its outcome is “inactive”.

Q: Which outcome does the source give for `O=C(c1ccccc1)c1ccccc1` here?
A: Its outcome is “inactive”.

Q: For `CCC(C)c1ccccc1O` (centres undefined), which outcome is on record?
A: The outcome was “inactive”.

Q: Which outcome does the source give for `OCC(CO)(CBr)CBr` here?
A: The outcome was “inactive”.

Q: For `Cc1ccc(N=Nc2c(O)ccc3ccccc23)c(C)c1`, which outcome is on record?
A: The outcome was “inactive”.

Q: For `CC1=NN(c2ccccc2)C(=O)C1`, which outcome is on record?
A: Its outcome is “inactive”.

Q: Which outcome does the source give for `CC1COCc2cc3c(cc21)C(C)(C)C(C)C3(C)C` (centres undefined) here?
A: Its outcome is “inactive”.

Q: Which outcome does the source give for `CCCCCCCCCCCC` here?
A: The outcome was “inactive”.

Q: Which outcome does the source give for `CN(C)CCOC(c1ccccc1)c1ccccc1` here?
A: Its outcome is “inactive”.

Q: Which outcome does the source give for `O=C1NS(=O)(=O)c2ccccc21` here?
A: Its outcome is “inactive”.

Q: With `NC(=NCCCCCCN=C(N)/N=C(\N)Nc1ccc(Cl)cc1)/N=C(\N)Nc1ccc(Cl)cc1` as the molecule, how does the AC50 read?
A: Its AC50 is 70000 nM (active).

Q: Which outcome does the source give for `CC(C)[C@@H]1CC[C@@H](C)C[C@H]1O` here?
A: The outcome was “inactive”.

Q: Which outcome does the source give for `CC(C)(O)C(=O)c1ccccc1` here?
A: Its outcome is “inactive”.

Q: With `O=C(NCc1ncc(C(F)(F)F)cc1Cl)c1c(Cl)cccc1Cl` as the molecule, how does the outcome read?
A: Its outcome is “inactive”.

Q: With `O=S(=O)(O)c1ccccc1` as the molecule, how does the outcome read?
A: The outcome was “inactive”.

Q: For `Nc1ccc(O)c(C(=O)O)c1`, which outcome is on record?
A: Its outcome is “inactive”.

Q: For `N=C(N)c1ccc(OCCCCCOc2ccc(C(=N)N)cc2)cc1`, which outcome is on record?
A: The outcome was “inactive”.

Q: For `Oc1c(Cl)cc(Cl)cc1Sc1cc(Cl)cc(Cl)c1O`, which outcome is on record?
A: Its outcome is “inactive”.

Q: For `CCCCc1oc2ccccc2c1C(=O)c1cc(I)c(OCCN(CC)CC)c(I)c1`, which outcome is on record?
A: Its outcome is “inactive”.

Q: For `NS(=O)(=O)O`, which outcome is on record?
A: The outcome was “inactive”.

Q: For `O=C(CCCN1CCC(O)(c2ccc(Cl)cc2)CC1)c1ccc(F)cc1`, which outcome is on record?
A: The outcome was “inactive”.

Assay: CCTE_Harrill_HTTr_Apoptosis_MCF7: CCTE's 6-hour Apoptosis Assessment for the High-Throughput Transcriptomics (HTTr) Platform, in MCF-7 cells cultured in DMEM + 10% fetal bovine serum, Harrill Lab (AID 2284011)
How it was run: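 MCF-7 cells in DMEM + 10% FBS exposed 6 h to chemicals over an eight-point dilution series. Caspase-3/7 activation imaged by high-content CellEvent Green staining; fitted bidirectionally versus DMSO.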

Q: With `O=C(O)C(=O)O` as the molecule, how does the outcome read?
A: The outcome was “inactive”.

Q: Which outcome does the source give for `CCCCC=O` here?
A: The outcome was “inactive”.

Q: For `CC(O)COc1ccccc1` (centres undefined), which outcome is on record?
A: The outcome was “inactive”.

Q: With `CC(=O)Nc1ccc(O)cc1` as the molecule, how does the outcome read?
A: The outcome was “inactive”.

Q: With `CN(Cc1cnc2nc(N)nc(N)c2n1)c1ccc(C(=O)N[C@@H](CCC(=O)O)C(=O)O)cc1` as the molecule, how does the outcome read?
A: Its outcome is “inactive”.

Q: Which outcome does the source give for `C=C(c1ccc(C(=O)O)cc1)c1cc2c(cc1C)C(C)(C)CCC2(C)C` here?
A: Its outcome is “inactive”.

Q: Which outcome does the source give for `c1cc2cccc3c4cccc5cccc(c(c1)c23)c54` here?
A: The outcome was “inactive”.

Q: Which outcome does the source give for `CCCCCCCCCC=CCC1CC(=O)OC1=O` (centres undefined) here?
A: Its outcome is “inactive”.

Q: For `COc1cc(OC)nc(NC(=O)NS(=O)(=O)Nc2ccccc2C(=O)N(C)C)n1`, which outcome is on record?
A: The outcome was “inactive”.

Q: Which outcome does the source give for `O=C(c1ccccc1)c1ccccc1` here?
A: Its outcome is “inactive”.

Q: For `CCC(C)c1ccccc1O` (centres undefined), which outcome is on record?
A: The outcome was “inactive”.

Q: With `OCC(CO)(CBr)CBr` as the molecule, how does the outcome read?
A: Its outcome is “inactive”.

Q: With `Cc1ccc(N=Nc2c(O)ccc3ccccc23)c(C)c1` as the molecule, how does the outcome read?
A: Its outcome is “inactive”.

Q: Which outcome does the source give for `CC1=NN(c2ccccc2)C(=O)C1` here?
A: The outcome was “inactive”.

Q: Which outcome does the source give for `CC1COCc2cc3c(cc21)C(C)(C)C(C)C3(C)C` (centres undefined) here?
A: Its outcome is “inactive”.

Q: With `CCCCCCCCCCCC` as the molecule, how does the outcome read?
A: Its outcome is “inactive”.

Q: Which outcome does the source give for `CN(C)CCOC(c1ccccc1)c1ccccc1` here?
A: The outcome was “inactive”.

Q: For `O=C1NS(=O)(=O)c2ccccc21`, which outcome is on record?
A: Its outcome is “inactive”.

Q: With `NC(=NCCCCCCN=C(N)/N=C(\N)Nc1ccc(Cl)cc1)/N=C(\N)Nc1ccc(Cl)cc1` as the molecule, how does the outcome read?
A: Its outcome is “inactive”.

Q: For `CC(C)[C@@H]1CC[C@@H](C)C[C@H]1O`, which outcome is on record?
A: Its outcome is “inactive”.

Q: With `CC(C)(O)C(=O)c1ccccc1` as the molecule, how does the outcome read?
A: Its outcome is “inactive”.

Q: With `O=C(NCc1ncc(C(F)(F)F)cc1Cl)c1c(Cl)cccc1Cl` as the molecule, how does the outcome read?
A: Its outcome is “inactive”.

Q: Which outcome does the source give for `O=S(=O)(O)c1ccccc1` here?
A: Its outcome is “inactive”.

Q: With `Nc1ccc(O)c(C(=O)O)c1` as the molecule, how does the outcome read?
A: Its outcome is “inactive”.

Q: With `N=C(N)c1ccc(OCCCCCOc2ccc(C(=N)N)cc2)cc1` as the molecule, how does the outcome read?
A: Its outcome is “inactive”.

Q: Which outcome does the source give for `Oc1c(Cl)cc(Cl)cc1Sc1cc(Cl)cc(Cl)c1O` here?
A: The outcome was “inactive”.

Q: With `CCCCc1oc2ccccc2c1C(=O)c1cc(I)c(OCCN(CC)CC)c(I)c1` as the molecule, how does the outcome read?
A: Its outcome is “inactive”.

Q: Which outcome does the source give for `NS(=O)(=O)O` here?
A: Its outcome is “inactive”.

Q: With `O=C(CCCN1CCC(O)(c2ccc(Cl)cc2)CC1)c1ccc(F)cc1` as the molecule, how does the outcome read?
A: The outcome was “inactive”.

Assay: CCTE_Harrill_HTTr_CellCount_MCF7: CCTE's Cell Proliferation Assessment for the High-Throughput Transcriptomics (HTTr) Platform, Harrill Lab (AID 2284012; active means hit-call score of the fitted dose curve at least 0.9, where 1 is the maximum;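 further: count of Hoechst-stained nuclei per well by high-content imaging in MCF-7 cells; cells exposed to compound for six hours; intended direction is loss of nuclei count meaning fewer cells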)
How it was run: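 For this full-screen endpoint, MCF-7 cultures received eight compound dilutions for six hours. Well nuclei counts from Hoechst imaging were analyzed relative to DMSO.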

Q: Which outcome does the source give for `O=C(O)C(=O)O` here?
A: The outcome was “inactive”.

Q: Which outcome does the source give for `CCCCC=O` here?
A: Its outcome is “inactive”.

Q: For `CC(O)COc1ccccc1` (centres undefined), which outcome is on record?
A: The outcome was “inactive”.

Q: For `CC(=O)Nc1ccc(O)cc1`, which outcome is on record?
A: Its outcome is “inactive”.

Q: With `O=C(c1ccccc1)c1ccccc1` as the molecule, how does the outcome read?
A: Its outcome is “inactive”.

Q: With `CCC(C)c1ccccc1O` (centres undefined) as the molecule, how does the outcome read?
A: The outcome was “inactive”.

Q: For `OCC(CO)(CBr)CBr`, which outcome is on record?
A: The outcome was “inactive”.

Q: For `CC1COCc2cc3c(cc21)C(C)(C)C(C)C3(C)C` (centres undefined), which outcome is on record?
A: The outcome was “inactive”.

Q: With `CCCCCCCCCCCC` as the molecule, how does the outcome read?
A: The outcome was “inactive”.

Q: With `O=C1NS(=O)(=O)c2ccccc21` as the molecule, how does the outcome read?
A: The outcome was “inactive”.

Q: Which outcome does the source give for `N=C(N)c1ccc(OCCCCCOc2ccc(C(=N)N)cc2)cc1` here?
A: The outcome was “inactive”.

Q: Which outcome does the source give for `Oc1c(Cl)cc(Cl)cc1Sc1cc(Cl)cc(Cl)c1O` here?
A: Its outcome is “inactive”.

Q: For `CCCCc1oc2ccccc2c1C(=O)c1cc(I)c(OCCN(CC)CC)c(I)c1`, which outcome is on record?
A: The outcome was “inactive”.

Q: With `O=C(CCCN1CCC(O)(c2ccc(Cl)cc2)CC1)c1ccc(F)cc1` as the molecule, how does the outcome read?
A: Its outcome is “inactive”.

Assay: CCTE_Shafer_MEA_acute_burst_number: CCTE's Neural Acute Assay for Single-Electrode Bursts, Shafer Lab (AID 2284013)
How it was run: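 Primary rat cortical neurons on 16-electrode MEA wells, DIV 13 or 15, exposed to compound (0.03-40 uM; ≥3 wells); 40-min recordings at 37 C before and after treatment. Burst count expressed as percent change from baseline, DMSO as negative control.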

Q: For `CCCCC=O`, which outcome is on record?
A: Its outcome is “inactive”.

Q: With `CC(=O)Nc1ccc(O)cc1` as the molecule, how does the outcome read?
A: Its outcome is “inactive”.

Q: Which AC50 does the source give for `CCC(C)c1ccccc1O` (centres undefined) here?
A: Its AC50 is 2440 nM (active).

Q: With `OCC(CO)(CBr)CBr` as the molecule, how does the outcome read?
A: Its outcome is “inactive”.

Q: For `CCCCCCCCCCCC`, which outcome is on record?
A: The outcome was “inactive”.

Q: For `CN(C)CCOC(c1ccccc1)c1ccccc1`, which AC50 is on record?
A: Its AC50 is 3110 nM (active).

Q: For `O=C1NS(=O)(=O)c2ccccc21`, which AC50 is on record?
A: Its AC50 is 3 nM (active).

Q: For `N=C(N)c1ccc(OCCCCCOc2ccc(C(=N)N)cc2)cc1`, which outcome is on record?
A: The outcome was “inactive”.

Q: For `Oc1c(Cl)cc(Cl)cc1Sc1cc(Cl)cc(Cl)c1O`, which outcome is on record?
A: The outcome was “inactive”.

Q: Which outcome does the source give for `CCCCc1oc2ccccc2c1C(=O)c1cc(I)c(OCCN(CC)CC)c(I)c1` here?
A: Its outcome is “inactive”.

Q: With `O=C(CCCN1CCC(O)(c2ccc(Cl)cc2)CC1)c1ccc(F)cc1` as the molecule, how does the outcome read?
A: Its outcome is “inactive”.

Q: With `Oc1ccc(Cc2ccccc2O)cc1` as the molecule, how does the AC50 read?
A: Its AC50 is 23.6 nM (active).
